# Sampled rows, rich in hits. Any-hit rate of the full collection: about 2.3%.
# Coupling enz: inhibits coupling enzyme system, counter-screen for aldolase hits; coupling enzyme system counterscreen, AmpLite Red fluorescence; activity change, negative = inhibition, % at 58.2 µM, hits read low; 0.67% of 290,000 active; in the data active means activity change below about -30%
#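 Coupling enzymes only (glyceraldehyde-3-phosphate) + compound, at 57.5 uM final, 10 min RT; add substrate/coupling/AmpLite Red mix, 20 min RT; fluorescence ex 525/em 598 nm. Actives flag coupling-system interference.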
# Tau fibril FP: inhibitors of human tau fibril formation. P10636. K18 P301L tau heparin fibrillization, Alexa594 FP, 6 h. Potency, µM (highest dose often 57.7 µM), without a hit: at the highest dose activity, negative = inhibition, usual class: inhibitors. 0.39% of 280,000 active; further: potency means the concentration at half of the fitted maximal effect; nearly all actives have a fitted effect of over 55% in size
#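 Human tau K18 […] P301L fragment, 15 uM unlabeled plus 0.24 uM Alexa 594-labeled tau (final), with compound and 20 uM heparin in 100 mM sodium acetate pH 7; 6 hr at 37 C, then Alexa 594 FP read.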
# USP1 inh: inhibitors of human USP1/UAF1 deubiquitinase. O94782. Potency, µM (highest dose often 57.1 µM), without a hit: top-dose activity change, negative = inhibition, actives largely listed as inhibitors. AID 743255. 0.23% of 390,000 active. recombinant USP1/UAF1, Ub-Rhodamine cleavage fluorescence; further: potency means the concentration at half of the fitted maximal effect; nearly all actives have a fitted effect of over 60% in size
#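 1 nM enzyme complex + cpd, 15 min RT; start with Ub-Rho 150nM final; kinetic fluorescence ex 480/em 540, 6 reads q60 s. Buffer 50mM HEPES pH 7.8, 0.5mM EDTA, 0.1 mg/ml BSA, 1mM TCEP, 0.01% Tween-20.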
# Tau fluor counter: counter-screen for tau fibril formation inhibitors | tau K18 P301L Alexa594 fluorescence, heparin fibrillization | Potency, µM (top dose mostly 57.7 µM), inactives show top-dose activity change, negative = decrease | 0.93% of 280,000 active; further: potency means the concentration at half of the fitted maximal effect; nearly all actives have a fitted effect of over 55% in size
#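 Human tau K18 P301L (15 uM unlabeled, 0.24 uM Alexa 594-labeled) in 100 mM sodium acetate pH 7 with 20 uM heparin, 6 hr at 37 C. ThT 30 uM added, 1 hr ambient; Alexa 594 FP and total fluorescence read at 555/632 nm.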
# Tau fibril ThT: blocks human tau fibril formation measured by thioflavin T | 2.1% of 270,000 active | recombinant tau K18 P301L (four-repeat tau fragment), heparin-induced fibrillization, ThT fluorescence | Potency, µM (titrated, usually from 57.4 µM), for inactives: top-dose activity, negative = inhibition, hits mostly inhibitors | AID 1460; further: potency means the concentration at half of the fitted maximal effect; nearly all actives have a fitted effect of over 55% in size
#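 Aggregation was driven by heparin (20 uM final) acting on recombinant tau […] bearing P301L in 100 mM sodium acetate pH 7; fibrils were detected with Thioflavin T.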
# The depositor's hits bear a star; ? = inconclusive; nt = no result given; ! = a repeat was not active; [ ] = another dose, or the depositor's remark. Unless noted, the call rests on the fitted dose curve; in most records, active means well fitted curve in the direction sought with a large enough effect; inconclusive means small, poorly fitted or top-dose-only effect, or another doubt; inactive means no such curve, though single readings can be large; an effect the other way counts as inactive or inconclusive. On the % scale 0 is the no-effect control and ±100 the full control effect.
SMILES,Coupling enz,Tau fibril FP,USP1 inh,Tau fluor counter,Tau fibril ThT
CC(C(=O)c1c[nH]c(C(N)=O)c1)c1ncc(C(F)(F)F)cc1Cl (centres undefined),0,3%,-14%,-3%,-8%
NC(=O)c1sc2nc(-c3ccco3)ccc2c1N,-1,0%,-17%,?,6.3µM*
N#C/C(=C/c1ccc(N2CCCCCC2)o1)c1cccc(F)c1,-48*,?,25µM*,?,14µM*
O=C(Nc1ccc(C2=NCCN2)cc1)c1ccc(C(=O)Nc2ccc(C3=NCCN3)cc2)c([N+](=O)[O-])c1,3,-5%,-26%,?,4.5µM*
S=C(c1ccc(-c2ccccc2Cl)o1)N1CCOCC1,0,-14%,-14%,?,25µM*
Cc1c(OCC(=O)NCc2cccnc2)ccc2c3c(c(=O)oc12)CCCC3,nt,nt,-19%,nt,nt
CCN(CC)c1ccc(NC2=C(Cl)C(=O)c3ccccc3C2=O)cc1,-38*,5µM*,?,2.2µM*[quencher],2.8µM*
COc1ccc(C2=C(Nc3ccc(Br)c(C)c3)c3ccccc3C2=O)cc1,nt,6%,?,4µM*[quencher],?
O=c1[nH]c(/C=C2\C=Nc3ccccc32)c(O)n1Cc1ccccc1F,-5,0%,-6%,7.9µM*[quencher],?
COc1ccc(/C=N/Nc2nc(C)c([N+](=O)[O-])c(N(C)c3ccccc3)n2)cc1OC,2,0%,-22%,-19%,?
CCCCn1cc(S(=O)(=O)c2ccc(CC)cc2)c(=O)c2cc(F)c(N3CCOCC3)cc21,nt,-3%,-24%,-5%,-8%
O=[N+]([O-])c1cccnc1NCCc1c[nH]c2ccccc12,-2,nt,-20%,nt,nt
CCOc1ccc(S(=O)(=O)N(CC(=O)N2CCC(C(N)=O)CC2)c2ccc(F)cc2)cc1,nt,nt,-4%,nt,nt
FC(F)(F)c1ccc2c(c1)N1CCCC1CN2 (centres undefined),-12,-7%,-18%,?,18µM*
CCN(C(=O)C(C)N1C(=O)/C(=C/c2ccco2)SC1=S)C1CCS(=O)(=O)C1 (centres undefined),-22,nt,?,nt,nt
C=CCCC(=O)Nc1nc(C)c(-c2csc(Nc3cc(Cl)ccc3OC)n2)s1,-3,14%,-17%,14µM*[quencher],?
COc1ccc(-c2cc(-c3cc(F)ccc3O)[nH]n2)cc1OC,nt,?,-17%,25µM*[quencher],?
O=C1NC(=O)C(c2ccccc2[N+](=O)[O-])=C1Nc1ccc(O)c(Cl)c1,-6,?,-17%,?,7.9µM*
CSCC[C@H](NC(=O)c1ccc(NC[C@@H](N)CS)cc1-c1ccccc1)C(=O)O,0,nt,nt,nt,nt
CC(C)(C)OC(=O)N1CC23CC(c4ccc(F)cc4)C(CC2S1(=O)=O)O3 (centres undefined),2,nt,nt,nt,nt
CN(C)c1ccc(NC(=O)C(=O)C2C(=O)Nc3ccccc32)cc1 (centres undefined),-2,6%,-6%,-21%,14µM*
O=C(COC(=O)c1ccc2ccccc2n1)c1ccccc1,-2,-1%,-22%,-11%,-18%
CCOC(=O)c1ccc(CN(Cc2ccccc2)S(=O)(=O)c2ccc(C)cc2)cc1,nt,-3%,-34%,-2%,10%
COc1ccc(NCc2cc3cc4c(cc3n(CC(=O)Nc3cc(C)cc(C)c3)c2=O)OCO4)cc1,nt,?,-26%,?,?
O=C(CNS(=O)(=O)c1ccc(Br)s1)N1CCN(c2ccc(F)cc2)CC1,1,5%,-20%,-22%,-17%
CCCCC1=CC2=C(c3ccco3)C(=O)C(C)(OC(=O)c3ccc(OC)cc3)C(=O)C2=CN1Cc1ccccc1 (centres undefined),-5,5%[11.6 µM],?,2%[11.6 µM],13µM*!
CC(C)N1C(=O)/C(=C\c2nc3ccccc3c(=O)[nH]2)c2ccccc21,3,15%,-6%,?,28µM*
CCOC(=O)OCC1OC(C#Cc2ccccc2)C=CC1Oc1cccc(N(C)C)c1 (centres undefined),0,1%[11.6 µM],nt,-20%[11.6 µM],?
COc1ccccc1/C=N/NC(=O)CC(=O)NCc1ccccc1,-54*,-3%,-21%,-3%,6%

# Screens: PubChem, National Center for Advancing Translational Sciences (NCATS)
